# PrP UTR inh: inhibition of PrP 5' UTR reporter expression; AID 488862, 2010; inhibition, % (concentration not given with the values); cell-based PrP 5' UTR mRNA reporter, plate reader; actives 0.35% (n = 340,000); in the data active means inhibition above about 52%; further: 0 = median of the neutral control wells
# Rv3671c protease: Rv3671c serine protease inhibitors, primary screen, biochemical, fluorescence polarization, M. tuberculosis H37Rv | P9WHR9 | inhibition, % at 5.96 µM | actives 0.048% (n = 320,000); in the data active means inhibition above about 38%;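 further: extracellular domain of Rv3671c used as enzyme; 0% = enzyme with DMSO and 100% = no enzyme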
# Target sequence (P9WHR9 whole entry, looked up, the tested form may be a part): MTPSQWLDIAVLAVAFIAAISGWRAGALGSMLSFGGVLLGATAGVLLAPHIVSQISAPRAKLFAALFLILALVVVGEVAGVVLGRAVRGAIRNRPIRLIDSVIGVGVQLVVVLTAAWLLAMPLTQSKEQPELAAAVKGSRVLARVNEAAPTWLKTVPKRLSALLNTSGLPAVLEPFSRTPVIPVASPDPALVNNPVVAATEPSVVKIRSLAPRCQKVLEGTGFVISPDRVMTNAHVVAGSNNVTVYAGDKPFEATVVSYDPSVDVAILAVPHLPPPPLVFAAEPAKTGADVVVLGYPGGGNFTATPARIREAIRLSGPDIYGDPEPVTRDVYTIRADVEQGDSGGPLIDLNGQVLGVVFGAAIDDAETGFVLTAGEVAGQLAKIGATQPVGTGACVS
# FadD28 FP inh: inhibitors of FadD28 bisubstrate probe binding, primary screen, biochemical, fluorescence polarization, single point. Mycobacterium tuberculosis FadD28 fatty-acid-AMP ligase. actives 0.22% (n = 360,000). AID 588549, 2011. inhibition, % at 12.5 µM; in the data active means inhibition above about 8.5%, passing the limit was not always enough; inconclusive means no clear call, values can overlap the other calls
# SSB-PriA inh: inhibitors of Klebsiella pneumoniae PriA binding to SSB C-terminal tail, primary screen, biochemical, AlphaScreen | actives 0.6% (n = 430,000) | AID 1272365, 2023 | inhibition, % at 33 µM | AlphaScreen SSBct-PriA binding, biotinylated peptide; in the data active means inhibition mostly above about 37%, no sharp cut-off; inactive means mostly below about 20%;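 further: plate controls were negative control peptide for no effect and reference peptide for full effect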
# Mtb UGM inh: M. tuberculosis UGM enzyme inhibitors, primary screen, biochemical, fluorescence polarization, single point; UDP-galactopyranose mutase (Mycobacterium tuberculosis (strain ATCC 25618 / H37Rv)), …; inhibition, % at 10 µM; purified UGM, fluorescence polarization probe displacement; AID 504406, 2011; actives 0.06% (n = 320,000); in the data active means inhibition above about 10%, passing the limit was not always enough; inconclusive means no clear call, values can overlap the other calls
# PrPC TRFRET: inhibitors of human cell surface prion protein PrPC, primary screen, cell-based, TR-FRET; TR-FRET read-out; Major prion protein (Homo sapiens), P04156; inhibition, % at 13.8 µM; actives 0.43% (n = 370,000); AID 720596, 2013; in the data active means inhibition above about 24%; further: 0% = median of the test wells and 100% = reference compound wells
# PrP 5UTR single: prion 5' UTR mRNA inhibition, cherry-pick retest; shares compounds with PrP UTR inh; cell-based prion protein 5' UTR reporter, plate reader; inhibition, % at 2.5 µM; actives 48% (n = 1,100); AID 504592, 2011; in the data active means inhibition above about 54%; inconclusive means no clear call, values can overlap the other calls
# * marks the source's active call; other numbers are inactive results; i = inactive; ? = inconclusive; . = no result shown; ! = repeats disagree. A selection: hits, their analogues and other compounds. The true share with any hit is near 1.2%.
SMILES,PrP UTR inh,Rv3671c protease,FadD28 FP inh,SSB-PriA inh,Mtb UGM inh,PrPC TRFRET,PrP 5UTR single
O=C(c1ccco1)N1CCN(C2=NS(=O)(=O)c3ccccc32)CC1,-13,-4,-2,6,1,-1,.
Cc1cc(NC2=CC(=O)C(=O)c3ccccc32)no1,77*,.,2,7,.,-10,-2
Cc1cc(N2CCCCC2)nc(CNC(=O)Nc2ccc(C)c(Cl)c2)n1,.,.,.,-2,.,.,.
O=S1(=O)N=CNc2ccc(S(=O)(=O)Nc3ccccc3Br)cc21,.,.,.,-9,.,.,.
O=C(CSc1nnc(-c2ccc(Br)cc2)o1)Nc1cccc(C(=O)O)c1,71*,-1,0,-8,-1,8,80*
O=C(Nc1cccc(S(=O)(=O)N2CCOCC2)c1)c1cnn2c(C(F)F)cc(-c3ccccc3)nc12,80*,-6,-1,0,-2,7,18
COCCn1c(C)cc(C(=O)CSc2nnnn2C2CCCC2)c1C,64*,6,-1,-13,-3,-6,57*
Cc1ccc(C)c2sc(N(Cc3ccco3)C(=O)c3cccs3)nc12,.,.,.,-7,.,.,.
CCN1CCN(Cc2ccc(NC(=O)c3ccc(C)c(NC(=O)c4cncc(-c5cccs5)c4)c3)cc2C(F)(F)F)CC1,61*,.,1,47*,.,.,86*
O=C(Cn1cnc2c(sc3cccc(F)c32)c1=O)Nc1ccc(F)cc1F,.,.,.,1,.,.,.
O=C(CC(Nc1ccc(Cl)cc1Cl)C(=O)O)c1ccccc1 (centres undefined),63*,4,-2,-20,0,-6,16
CC(=O)Nc1ccc(SCCCC(=O)NC2CC2)nn1,.,.,.,-14,.,.,.
CC(C)N(Cc1cc2ccccc2[nH]c1=O)C(=O)c1cccc([N+](=O)[O-])c1,68*,1,-1,-16,-2,-6,-7
C=Cc1ccc(COC(=O)c2nnn(-c3ccc(Cl)cc3)c2C)cc1,.,.,.,1,.,.,.
O=C(NCc1ccccn1)c1ccc(Cn2c(=S)[nH]c3ccc(Br)cc3c2=O)cc1,71*,-7,-2,-9,3,3,-6
c1ccc(-c2noc(-c3ccc4c(c3)OCO4)n2)nc1,86*,4,-1,4,3,4,85*
O=C(CSc1cn(CCNC(=O)c2ccc3ccccc3c2)c2ccccc12)NCc1ccco1,58*,-24,-1,12,4,3,6
O=C(Nc1ccc2nc(-c3ccccc3)[nH]c2c1)c1ccco1,-61,-23,-8,3,-1,-12,.
O=C(Nc1nnc(-c2ccccc2)o1)NC1CCCCC1,78*,-29,0,1,-1,3,-23
COc1ccc2c(c1)/C(=C/c1cc(OC)c(OC)c(OC)c1)C(=O)N2,64*,.,1,-2,.,2,73*
CC1CCN(c2ccc(-c3cccc(NC(=O)C(F)(F)F)c3)nn2)CC1,83*,0,-3,-3,3,2,86*
Cc1c2c(=O)n(-c3nc4ccccc4s3)nc-2cc(O)n1Cc1ccccc1,65*,.,?,-3,.,.,35
CC[C@@H]1C(c2ccccc2)=NN(c2ccccc2)[C@H]1C(=O)N1CCOC1=O,62*,.,-1,-52,.,11,-36
N#Cc1c(NC(=O)CSc2ncn[nH]2)sc2c1CCCCC2,74*,-15,-7,-13,1,7,77*
Cc1c(C(=O)OCc2ccccc2)[nH]c2c1C(=O)CC(c1ccco1)C2 (centres undefined),62*,-10,0,3,-2,.,87*
SMILES,PrP UTR inh,Rv3671c protease,FadD28 FP inh,SSB-PriA inh,Mtb UGM inh,PrPC TRFRET,PrP 5UTR single
CCCc1nnsc1C(=O)NC1CC(O)C(CO)C1 (centres undefined),.,.,.,-17,.,.,.
CCCNS(=O)(=O)c1cccc(C(=O)OCc2cc(=O)oc3cc(OC)ccc23)c1,57*,-23,-1,-3,-1,-7,69*
COc1ccccc1NS(=O)(=O)c1ccc(N/N=C(\C)C(C)C)c([N+](=O)[O-])c1,-11,-2,-1,.,2,-1,.
CC(=NNC(=S)N1CC2CCC(CC2)C1)c1cccc(C)n1,-9,.,-3,-10,.,7,.
COC(=O)c1ccc(NC(=S)Nc2ccccc2)cc1,-34,2,2,-10,0,5,.
CCCCN(C(=O)c1ccc(Cl)cc1)C1CC2CCC(C1)N2C (centres undefined),72*,1,0,-26,1,-1,-14
Cc1c(NS(=O)(=O)c2ccc(C(=O)NCc3ccccc3)cc2)c(=O)n(-c2ccccc2)n1C,56*,-2,-1,-9,0,-5,1
O=C(NCCNc1cc(-n2cccn2)ncn1)c1ccco1,.,.,.,13,.,.,.
COc1cccc(CNC(=O)c2ccc3c(c2)N(C)CCS3)c1OC,59*,2,-4,-1,-2,13,-30
O=C(O)c1ccc(-c2nc(-c3ccccc3)c(-c3cccs3)[nH]2)cc1,-7,7,1,3,-4,-2,.
O=C(NCCC(O)c1ccoc1)c1cccc2ccccc12 (centres undefined),.,.,.,-12,.,.,.
CCN(CC)CCN(C(=O)COc1ccc(Cl)cc1)c1nc2cc3c(cc2s1)OCCO3,.,.,.,9,.,.,.
Cc1nc2ccccn2c1C(=O)NC1CCCc2ccccc21 (centres undefined),60*,-13,-1,-2,2,12,?
O=C(CCc1ccccc1Br)N(Cc1ccsc1)C1CC1,.,.,.,-33,.,.,.
N#Cc1cccc(C(c2nnnn2C2CCCC2)N2CCC(Cc3ccccc3)CC2)c1 (centres undefined),-3,7,0,7,2,-1,.
CC(C)c1ccc(-n2c(O)c(C=NNC(=O)c3ccccc3O)c(=O)[nH]c2=S)cc1,.,.,.,-7,.,.,.
C#CCOCCOCCOCCNc1nc(N2CCN(C(=O)CCCCCCCCCCNC(=O)[C@H](CCCCN)n3cc(C[C@@H](C)CC)nn3)CC2)nc(N2CCN(C(=O)CCCCCCCCCCNC(=O)[C@H](CCCN=C(N)N)n3cc(C[C@@H](C)CC)nn3)CC2)n1,7,-37,-16,7,0,.,.
Cc1cccc(CC(=O)OCn2nnc3ccccc3c2=O)c1,-6,9,-4,-14,1,2,.
COC(=O)c1ccc2nc(-c3ccc4c(c3)OCO4)cn2c1,39,-5,-1,-14,-3,2,.
O=C(Nc1cccnc1)OC1CCCCC1,75*,9,-3,-7,-1,3,-36
CCn1c(CSc2nnc(-c3ccncc3)n2CCOC)nc2cc(C(=O)O)ccc21,-44,14,3,-20,-1,7,.
O=C(COc1ccccc1F)N1CCc2ncncc2C1,.,.,.,-4,.,.,.
Nc1ccc(Oc2cccc(Oc3ccc(N)cc3)c2)cc1,67*,7,0,22,5,10,75*
Cc1ccc(C(=O)Nc2nc3ccccc3[nH]2)cc1,61*,0,0,4,9,-3,65*
O=C(c1ccc(Br)cc1)c1cc([N+](=O)[O-])ccc1N1CCCCC1,58*,-3,-3,12,0,-5,94*
COCC(=O)N1CCCc2ccc(NS(=O)(=O)c3cnn(C)c3)cc21,.,.,.,-10,.,.,.
Cc1ccc(C(C)C)c(OC[C@@H](O)CN2CCC(Cc3ccccc3)CC2)c1,.,.,.,-6,.,.,.
O=c1cc2c(nn1Cc1cccc(Cl)c1)-c1ccccc1CC2,57*,1,-2,-17,1,-4,17

# Assay outcomes (PubChem BioAssay)
